# Data: PubChem BioAssay (NCI)
# This is part of a sample that, as a whole, favours compounds with a hit. Of some 79,000 tested, about 15% had one in any assay. A number with no mark means an inactive call. Calls of active or inactive are those of the source. Rule as the data show it: active = growth inhibition above about 70%; inactive = the rest.
# Key:
# [1] = NCI Yeast Anticancer Drug Screen. Data for the rad50 strain (AID 155);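 also: 0% = growth of vehicle-only cultures of the same strain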; conditions: S. cerevisiae rad50 strain growth inhibition, hits give high values
# How it was run: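 Relative growth inhibition (compound vs vehicle) was measured in yeast with a defined repair-gene alteration.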
# [2] = NCI Yeast Anticancer Drug Screen. Data for the mec2-1 strain (AID 157); conditions: S. cerevisiae mec2-1 strain, hits give high values
# How it was run: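 Vehicle-treated cultures served as reference for growth inhibition of compound-exposed mec2-1 yeast.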
# [3] = NCI Yeast Anticancer Drug Screen. Data for the sgs1 mgt1 strain (AID 161);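 also: 0% = growth of cultures given vehicle only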; conditions: S. cerevisiae sgs1 mgt1 strain, hits give high values
# How it was run: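 Inhibition of yeast growth, normalised to vehicle-treated controls, is reported for a strain bearing genetic alterations in DNA damage repair.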
# [4] = NCI Yeast Anticancer Drug Screen. Data for the cln2 rad14 strain (AID 165);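 also: 0% = growth equal to vehicle treated cultures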; conditions: S. cerevisiae cln2 rad14 strain, hits give high values
# How it was run: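 Each compound was tested on cln2 rad14 yeast. Inhibition of growth was calculated against vehicle-exposed controls.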
# [5] = NCI Yeast Anticancer Drug Screen. Data for the bub3 strain (AID 167); conditions: S. cerevisiae bub3 mutant strain, hits give high values
# How it was run: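 Screening used yeast with an engineered genetic alteration affecting cell cycle control. Compound-exposed cultures were compared with vehicle cultures, and reduced growth was taken as inhibition.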
# [6] = NCI Yeast Anticancer Drug Screen. Data for the mlh1 rad18 strain (AID 175); conditions: S. cerevisiae mlh1 rad18 strain growth inhibition, hits give high values
# How it was run: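 Vehicle-treated cultures served as the reference for growth inhibition in a yeast strain carrying DNA damage repair alterations exposed to each compound.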
# [7] = at 5.0 µM (retest, dose inferred, filed as 0.5)
# [8] = at 50.0 µM (retest, dose inferred, filed as 5.0)
Structure (SMILES),"growth inhibition [1, 7]","growth inhibition [1, 8]",growth inhibition ([1]; at 50.0 µM),"growth inhibition [2, 7]","growth inhibition [2, 8]",growth inhibition ([2]; at 50.0 µM),"growth inhibition [3, 7]","growth inhibition [3, 8]",growth inhibition ([3]; at 50.0 µM),"growth inhibition [4, 7]","growth inhibition [4, 8]",growth inhibition ([4]; at 50.0 µM),"growth inhibition [5, 7]","growth inhibition [5, 8]",growth inhibition ([5]; at 50.0 µM),"growth inhibition [6, 7]","growth inhibition [6, 8]",growth inhibition ([6]; at 50.0 µM)
C/C=C/C(=O)NCC(C(C)C)/[N+]([O-])=N/O (configuration not stated),94% (active),95% (active),91.8% (active),95% (active),95% (active),93.3% (active),97% (active),97% (active),93.3% (active),80% (active),82% (active),91.2% (active),87% (active),86% (active),91.8% (active),97% (active),97% (active),91.9% (active)
CCOC(=O)C1(C#N)C(=O)CSC1=Nc1ccccc1Cl (configuration not stated),-7%,-14%,-5.95%,-16%,-11%,-8.75%,-4%,-2%,25%,13%,17%,-9.95%,-14%,-10%,18.4%,-33%,-54%,-3.4%
CCCN(CCC)C(=O)c1nc(N)nc(-c2ccc(OC)cc2)c1-c1ccc(OC)cc1,9%,9%,-23.6%,-1%,-1%,-30.1%,-6%,-6%,29.4%,0%,0%,2.55%,-10%,-10%,-21.4%,-9%,-9%,-42%
c1cc[c]([Ge]([O]c2cccc3cccnc23)([c]2ccccc2)[c]2ccccc2)cc1,10%,10%,73% (active),7%,7%,67%,-3%,-3%,67.5%,6%,6%,45.5%,7%,7%,72.2% (active),10%,10%,74% (active)
CCCCCCCCCCCCCCCCCC[n+]1ccc(C(C)CC)cc1 (configuration not stated),1%,96% (active),99.3% (active),12%,98% (active),99.6% (active),18%,97% (active),99.2% (active),16%,87% (active),99.1% (active),29%,96% (active),99.2% (active),6%,97% (active),99.2% (active)
Cc1ccc(/C=N\NC(=S)N/N=C/c2ccc(C)cc2)cc1,-6%,98% (active),30.3%,2%,99% (active),40%,2%,99% (active),74.8% (active),-43%,98% (active),20%,-4%,99% (active),94.5% (active),0%,98% (active),59%
NC(=O)c1ncn(C2OC(CO)C(O)C2O)c1O (configuration not stated),20%,6%,-7.65%,-9%,-10%,-11.4%,-3%,7%,11.3%,13%,10%,4%,1%,32%,-7.85%,2%,-4%,-47.8%
C=C1CC(C)(COc2ccc3c(C)c(Cl)c(=O)oc3c2)OC1=O (configuration not stated),23%,95% (active),80% (active),2%,97% (active),68.8%,-2%,95% (active),81% (active),-15%,92% (active),76.8% (active),13%,94% (active),85.8% (active),8%,97% (active),58.6%
C/C=C1\CC(C)(CC)C(C#N)(C#N)C(N)=C1C#N (configuration not stated),0%,-9%,-5.9%,-3%,0%,10.5%,2%,-4%,-4.35%,-9%,-3%,3.35%,-3%,-2%,50.9%,0%,-9%,-28.7%
